Bioassay records (PubChem)
IL1B secr inh – inflammasome signaling inhibition, IL-1 beta readout; THP-1 LPS/ATP IL-1B secretion, AlphaLISA, 16 h; active compounds read low; activity change, % at 57.5 µM; actives 4.7% (n = 360,000); in the data active = activity change below about -50%; inconclusive = mostly about -30% to -49%
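Secreted IL-1B measured by AlphaLISA bead assay after 16 h compound exposure of THP-1 cells; compounds (final up to 57.5 uM) added 1 h before LPS (250 ng/mL) and ATP (1.25 mM) stimulation; lower signal means less secretion.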
TDP1 cell noCPT – qHTS for Inhibitors of human tyrosyl-DNA phosphodiesterase 1 (TDP1): qHTS in cells in absence of CPT; DT40 Tdp1-/- hTDP1 cells, no CPT, ATP luminescence, 48 h; Potency, µM (doses to about 46.2 µM), for the others: at the highest dose activity change, negative = growth inhibition, most hits filed as inhibitors; actives 15% (n = 420,000); AID 686978, 2013; note: potency is the fitted concentration of half-maximal effect; nearly all actives have a fitted effect of over 55% in size
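Chicken DT40 Tdp1-/- cells complemented with human TDP1, screened without camptothecin (DMSO vehicle only), 400 cells/well. Compounds pin-transferred, cells incubated at 37 °C for at least 48 hr. Growth read as ATP-dependent luminescence (CellTiter-Glo, 30 min at RT).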
TDP1 inh – TDP1 (human) enzyme inhibition; Q9NUW8; recombinant TDP1, AlphaScreen DNA substrate cleavage; Potency, µM (top dose mostly 130 µM), for the others: at the top dose activity change, negative = inhibition, most hits filed as inhibitors; actives 0.28% (n = 350,000); note: potency is the fitted concentration of half-maximal effect; nearly all actives have a fitted effect of over 40% in size
Target sequence (Q9NUW8 whole entry, looked up): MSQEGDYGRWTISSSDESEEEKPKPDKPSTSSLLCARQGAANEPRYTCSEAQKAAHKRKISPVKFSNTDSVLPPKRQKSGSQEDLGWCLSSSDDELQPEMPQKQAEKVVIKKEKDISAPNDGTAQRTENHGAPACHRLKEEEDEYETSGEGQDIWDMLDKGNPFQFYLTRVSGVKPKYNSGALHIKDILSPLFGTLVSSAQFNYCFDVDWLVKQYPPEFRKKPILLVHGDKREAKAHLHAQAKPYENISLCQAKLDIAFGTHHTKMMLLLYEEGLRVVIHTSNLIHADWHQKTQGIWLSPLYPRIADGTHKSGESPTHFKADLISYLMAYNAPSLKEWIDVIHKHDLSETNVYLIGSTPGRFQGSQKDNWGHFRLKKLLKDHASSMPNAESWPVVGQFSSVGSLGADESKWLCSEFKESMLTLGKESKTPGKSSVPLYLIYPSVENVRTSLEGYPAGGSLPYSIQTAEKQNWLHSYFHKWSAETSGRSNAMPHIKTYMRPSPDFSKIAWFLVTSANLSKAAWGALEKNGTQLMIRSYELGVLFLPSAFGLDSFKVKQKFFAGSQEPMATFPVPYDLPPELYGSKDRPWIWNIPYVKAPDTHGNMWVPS
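Signal: AlphaScreen proximity between streptavidin donor and anti-FITC acceptor beads on intact substrate. Reaction: Tdp1 1 nM, substrate 15 nM final, 5 min RT after 15 min compound preincubation.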
Giardia kill – kills Giardia lamblia; activity change, % at 7.66 µM, hits read low; actives 0.15% (n = 340,000); Giardia lamblia trophozoite viability; AID 540267; in the data active = activity change below about -80%; inconclusive = between about -30% and that limit;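 note: parasites exposed to compound for two days anaerobically before the ATP read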
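Viability, read as ATP luminescence: trophozoites at 100 cells/well, compound added, 48 hrs anaerobic at 37 deg C, then 15-30 min room-temperature development before reading.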
ELG1 repair inh – blocks ELG1-dependent DNA repair in HEK293T cells; HEK293T ELG1-luciferase reporter, luminescence, 16 h; DNA damage induced by 5-fluorouridine; Potency, µM (titrated, usually from 46.1 µM), inactives show at the highest dose activity change, negative = inhibition, most hits filed as inhibitors; actives 2.3% (n = 330,000); AID 504467; note: potency is the fitted concentration of half-maximal effect; nearly all actives have a fitted effect of over 55% in size
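5-Fluorouridine DNA damage + compound/DMSO, 2,000 cells/well, 16 h, 37 °C/5% CO2. ONE-Glo, 30 min RT, luminescence. Readout = decrease in reporter signal.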
TDP1 cell CPT – DT40-hTDP1 cell growth loss with CPT; chicken DT40 Tdp1-/-;hTDP1 cells + 20 nM CPT, ATP luminescence, 48 h; Potency, µM (doses to about 46.2 µM), for inactives: at the top dose activity change, negative = growth inhibition, actives largely listed as inhibitors; actives 12% (n = 420,000); note: potency is the fitted concentration of half-maximal effect; nearly all actives have a fitted effect of over 55% in size
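Cell growth measured by CellTiter-Glo luminescence after a minimum 48 h, 37 C compound exposure with 20 nM CPT in Tdp1-knockout DT40 cells stably expressing hTDP1, seeded 400/well; qHTS titration format.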
Starred values were filed as active, the others as inactive; i = inactive; u = inconclusive; x = no result given; [ ] = another dose, or the depositor's remark. A selection: hits, their analogues and other compounds. The true share with any hit is near 19%. Unless noted, calls come from the whole dose curve; as a rule, active = well fitted curve in the direction sought with a large enough effect; inconclusive = small, poorly fitted or top-dose-only effect, or another doubt; inactive = no such curve, though single readings can be large; an effect the other way counts as inactive or inconclusive. % is set by controls: 0 for no effect and ±100 for the full control effect.

SMILES	IL1B secr inh	TDP1 cell noCPT	TDP1 inh	Giardia kill	ELG1 repair inh	TDP1 cell CPT
CN(C)N1C(N)=C(C#N)C(c2ccc3c(c2)OCO3)C2=C1CC(C)(C)CC2=O (centres undefined)	6	8%	x	-1	12%	0%
COCCCNC(=O)c1ccc(Cn2c(SCc3cccc(C)c3)nc3cccnc32)cc1	x	u	6%	x	x	u
CSC1=NC2(CCN(C(=O)NC3CCCCC3)CC2)N=C1c1ccc(C)cc1	x	-25%	5%	x	x	u
O=C(O)c1ccccc1C=NNc1ccccn1	-2	0%	x	5	x	0%
COc1ccc(C2CC(c3cccc([N+](=O)[O-])c3)=NN2/C(C)=C/C(C)=O)cc1 (centres undefined)	1	u	x	x	x	16µM*
CCN(CC)S(=O)(=O)c1ccc(SCC(=O)c2c(N)n(C3CC3)c(=O)[nH]c2=O)nc1	35	21µM*	x	x	x	u
CCC(=O)N1CCN(c2ccc(Cl)cc2NC(=S)NC(=O)c2ccco2)CC1	1	u	x	5	x	u
C=C1CC2C(=O)N(Cc3cc(OC)ccc3OC)C(C(=O)OCC)(C(=O)OCC)C1N2C(=O)OC(C)(C)C (centres undefined)	0	u	7%	15	x	21µM*
COc1cc(C(CC(=O)N2CCOCC2)c2c(OC)cc(OC)c3ccc(=O)oc23)cc(OC)c1OC (centres undefined)	-7	-1%	2%	-6	u	6%
COc1ccc(C(=O)Nc2nnc(S(=O)(=O)N(C)c3ccc(C)cc3)s2)cc1	x	u	-9%	x	x	-29%
COc1ccccc1OCc1nnc(SCC(=O)Nc2nnc(C3CC3)s2)n1C	7	u	-11%	-19	15%	-24%
CCn1cc(C(=O)NCc2ccccc2OC)c(=O)c2cc(S(=O)(=O)N3CCCCC3)ccc21	x	u	0%	x	x	18µM*
Oc1ccc(N=Nc2ccc3ccccc3c2)cc1	u	-19%	x	-1	u	-1%
CCCc1nnc2c(N(C)S(=O)(=O)c3ccc(C)cc3)nc3ccccc3n12	2	23µM*	-6%	-3	7%	u
CC1Cc2cc(S(=O)(=O)NCc3ccccc3)ccc2N1C(=O)C1CC1 (centres undefined)	0	u	1%	-6	-5%	u
Cc1cccc2c(Nc3ccc4c(c3)OCO4)nc(CN3CCC(N4CCCCC4)CC3)nc12	x	21µM*	x	x	x	15µM*
O=C1Nc2ccccc2/C1=C/c1cnc(-c2ccccc2)[nH]1	21	u	2%	1	u	u
CN1C2CCC1CC(OC(c1ccccc1)c1ccccc1)C2 (centres undefined)	u	-36%	-6%[56.1 µM]	1	-23%	u
Cc1ccc(-c2nnn(CC(=O)N3CCCCC3)n2)cc1	0	-3%	x	15	9%	5%
Cc1cccc(-n2c(SCc3cc(=O)n4ccsc4n3)nc3ccccc32)c1	-2	16µM*	-3%	-5	u	13µM*
CCOC(=O)/C(C#N)=C/c1cc(C)n(-c2ccc(Br)cc2)c1C	x	x	1%	x	21%	x
Cc1ccc(S(=O)(=O)CC(=O)Nc2sc3c(c2C(N)=O)CCCC3)cc1	x	21µM*	0%	x	x	15µM*
COc1cc(C(=O)OC(COCCC(C)C)CN2CCOCC2)cc(OC)c1OC (centres undefined)	x	-24%	x	x	x	3%
CC(Nc1nc(-c2ccccc2O)nc2ccccc12)c1ccccc1 (centres undefined)	21	u	-6%	2	u	u
Oc1ccc(N2CCN(c3nnnn3-c3ccccc3)CC2)cc1	3	21µM*	-3%	-6	u	u
SMILES	IL1B secr inh	TDP1 cell noCPT	TDP1 inh	Giardia kill	ELG1 repair inh	TDP1 cell CPT
COc1ccc(NC(=O)C(NC(=O)c2ccc(C)cc2)c2ccccc2)cc1 (centres undefined)	0	9%	8%	-21	19%	-15%
O=C(Nc1ccccc1N1CCOCC1)c1ccc([N+](=O)[O-])s1	31	16µM*	7%	-89*	u	16µM*
Clc1ccc(/C=N/Nc2nnc(Cl)c3ccccc23)cc1	38	u	0%	-11	u	u
COc1cccc(NC(=O)CN(C)C(=O)c2ccc(-c3ccccc3Cl)o2)c1	i	u	9%	-3	-2%	u
O=C(CSc1nc2ccccc2n1Cc1ccccc1Cl)NCc1ccccc1	x	23µM*	9%	x	x	15µM*
CCOCCc1nn2c(=O)cc(CSCC(=O)Nc3ccccc3)nc2s1	22	12%	4%	10	6%	9%
C=CCn1c(SCC(=O)Nc2cccc(S(=O)(=O)N(C)c3ccccc3)c2)nnc1C1CC1	-15	u	1%	17	-9%	u
N#Cc1cccc(NC(=O)N2CCCC3(CCN(C(=O)c4cccc(F)c4)CC3)C2)c1	x	u	x	x	x	-12%
CC(=O)Nc1cccc(Oc2nc(NC(C)C)nc3cc(-c4ccccc4)sc23)c1	-63*	u	x	x	x	u
COc1cc(-c2c(NC(=O)c3ccco3)oc3c(C)cccc3c2=O)cc(OC)c1OC	8	18µM*	4%	u	-7%	-27%
CCN(CC)S(=O)(=O)c1ccc(N2CCN(CCO)CC2)nc1	0	7%	0%	-1	13%	3%
CNC(=S)N1N=C(c2ccc(Br)cc2)CC1c1ccc(OC)cc1 (centres undefined)	-11	9.2µM*	-6%	-8	u	u
CCOC(=O)C1=CCN(S(=O)(=O)c2ccccc2C)C1c1ccc(F)cc1 (centres undefined)	11	u	x	x	x	u
CC(=O)N1CCN(CCS(=O)(=O)c2ccc(Br)cc2)CC1	-53*	-2%	0%	-10	22%	-10%
CCc1ccc(NC(=O)CCc2c(C)n(C)c3cc(-c4ccccc4C)nn3c2=O)cc1	x	-28%	7%	x	x	-29%
CCN(CC)CCCN(C(=O)c1ccc(OC)cc1)c1nc(-c2ccc(OC)cc2)cs1	x	u	x	-1	u	u
CCCC(=O)N1CCN(c2ccc(NC(=O)c3ccc(N4CCCC4)c([N+](=O)[O-])c3)cc2Cl)CC1	51	7.3µM*	x	3	x	18µM*
O=C(Cc1ccccc1[N+](=O)[O-])NCCCc1ccccc1	1	u	x	12	4%	16µM*
COCCNC(=O)CSc1nnc(-c2ccc(C)cc2)c(-c2ccc(C)cc2)n1	-26	u	3%	5	u	26µM*
